Nuclei count data for 57 molecules are collected here from the supplement of paper PMC8183993.

Where “and” joins values, the source holds several entries; their conditions need not be identical. Identical values can stand only once. Counter-ions that a name gives are not always drawn. ± gives the standard deviation of the averaged measurements. Whole data set: some 3,200 compounds, median “nuclei count (viability) relative to DMSO” near 99, cut for the lowest 2% near 16. Shown is part of a subset that was picked to be rich in the lowest values.

For this assay, the system named is U2OS. Nature of the assay: nuclei count (viability) relative to DMSO (% of DMSO); higher = more viable cells. The following applies: 10 µM; 24 h. On the procedure:
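Primary image-based screen in U2OS cells: compounds at 10 uM for 24 h, then a 1 h o-propargyl-puromycin (OPP) pulse, click labelling, and high-throughput microscopy. Mean cytoplasmic OPP intensity and nuclei count were normalised to DMSO wells within each plate (DMSO = 100) and averaged over triplicate plates.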
Turning to `C=CC(=O)Nc1cccc(Nc2nc(Nc3ccc(N4CCN(C(C)=O)CC4)cc3OC)ncc2C(F)(F)F)c1`, the nuclei count stood at 57.6.
As for `C=CC(=O)Nc1cccc(Nc2nc(Nc3ccc(NC4CN(CCF)C4)cc3OC)ncc2C(F)(F)F)c1`, the figure is 20.7; as for `CC(=O)NCC(=O)N1[C@@H]2CC[C@H]1c1ccc(Nc3ncc(C(F)(F)F)c(NC4CCC4)n3)cc12`, 16.4.
For the molecule `COc1ccc(Br)cc1S(=O)(=O)NC(=O)/C=C/c1ccccc1Cc1ccc2ccccc2c1`, the nuclei count amounted to 104.
The molecule `O=C1c2ccccc2-c2nc3nonc3nc21` came in with a nuclei count of 44.
Molecule `CCCCCCCc1ccc(CCc2cccc(O)c2C(=O)O)cc1` came in with a nuclei count of 7.35.
Then `CCCCCCCCc1ccc(CCC(N)(CO)CO)cc1` [Fingolimod (FTY720)], with 18.9 ± 0.71.
As for `CCCCCCCCc1ccc(-c2ccc(C(=O)O)cc2)cc1`, the figure is 108.
Then `CC(C)=CCC/C(C)=C/CC/C(C)=C/CSCC(=O)O` [Farnesylthioacetic acid], with 97.9.
The molecule `C1COC(NC(C2CC2)C2CC2)=N1` [Rilmenidine] returned a nuclei count of 93.6.
In the case of `C1COC(NC(C2CC2)C2CC2)=N1` [Rilmenidine hemifumarate], the nuclei count stood at 103.
Then `CC(C)(C)c1ccc(S(=O)(=O)/C=C/C#N)cc1`, with 43.7.
Then `COc1cc([C@@H]2c3cc4c(cc3[C@@H](O[C@@H]3O[C@@H]5CO[C@@H](c6cccs6)O[C@H]5[C@H](O)[C@H]3O)[C@H]3COC(=O)[C@H]23)OCO4)cc(OC)c1O` [Teniposide (Vumon)], with 15.5; and `COc1cc([C@@H]2c3cc4c(cc3[C@@H](O[C@@H]3O[C@@H]5CO[C@@H](C)O[C@H]5[C@H](O)[C@H]3O)[C@H]3COC(=O)[C@H]23)OCO4)cc(OC)c1O` [Etoposide], with 44.3 ± 2; and `COc1cc([C@@H]2c3cc4c(cc3[C@@H](O[C@@H]3O[C@@H]5CO[C@@H](C)O[C@H]5[C@H](O)[C@H]3O)[C@H]3COC(=O)[C@H]23)OCO4)cc(OC)c1O` [Etoposide (VP-16)], with 50.9.
Then `CC[C@H](CO)Nc1nc(Nc2cccc(-c3ccccn3)c2)c2ncn(C(C)C)c2n1` [(R)-DRF053 dihydrochloride], with 76.2.
Molecule `CC(Oc1ccc(O)cc1)(P(=O)(O)O)P(=O)(O)O` returned a nuclei count of 105 ± 0.12.
`CO[C@@H]1[C@H](O)[C@@H](CO)O[C@H]1n1cnc2c(NC3CCCCC3)ncnc21` showed a nuclei count of 102.
As to `COCC[n+]1c2c(n(Cc3cnccn3)c1C)C(=O)c1ccccc1C2=O`, the nuclei count is 14.1.
As for `CC(=O)NNC(=O)N1Cc2ccccc2Oc2ccc(Cl)cc21`, the figure is 94.3; as for `OCc1ccc(O[C@@H]2O[C@H](CO)[C@@H](O)[C@H](O)[C@H]2O)cc1` [Gastrodin (Gastrodine)], 94.5.
As for `CCN(CC)CCOc1ccc(Cc2ccccc2)cc1` [DPPE fumarate], the figure is 101.
As for `CSc1cccc(Nc2ncc3cc(-c4c(Cl)cccc4Cl)c(=O)n(C)c3n2)c1`, the figure is 72.2.
Molecule `CCN(CC)CCOc1ccc(Nc2ncc3cc(-c4c(Cl)cccc4Cl)c(=O)n(C)c3n2)cc1` registered a nuclei count of 7.54.
As for `Cc1ccc(CC2(O)CCN(CCOc3ccc(O)cc3)CC2)cc1`, the figure is 87.3.
As for `COc1ccc(CCC(=O)c2c(O)cc(O[C@@H]3O[C@H](CO)[C@@H](O)[C@H](O)[C@H]3O[C@@H]3O[C@@H](C)[C@H](O)[C@@H](O)[C@H]3O)cc2O)cc1O` [Neohesperidin dihydrochalcone (Nhdc)], the nuclei count came out at 98.7.
As for `COC(=O)[C@]12CCC(C)(C)C[C@H]1[C@H]1C(=O)C=C3[C@@]4(C)C=C(C#N)C(=O)C(C)(C)[C@@H]4CC[C@@]3(C)[C@]1(C)CC2` [Bardoxolone Methyl], the figure is 4.35.
Then `C[C@]12CC[C@@H](O)C[C@@H]1CC[C@@H]1[C@@H]2CC[C@]2(C)C=CC[C@@H]12` [3a, 5a-Androstenol], with 90.5; and `Cc1ccc(NC(=O)c2ccc(CN3CCN(C)CC3)cc2)cc1Nc1nc(-c2cccnc2)cs1` [Masitinib (AB1010)], with 90.7.
For the molecule `Cc1ccc(NC(=O)c2ccc(CN3CCN(C)CC3)cc2)cc1Nc1nccc(-c2cccnc2)n1` [Imatinib (STI571)], the nuclei count turned out to be 99.1.
Then `Cc1ccc(NC(=O)c2ccc(CN3CCN(C)CC3)cc2)cc1Nc1nccc(-c2cccnc2)n1` [Imatinib mesylate], with 93.1 ± 2.5.
Then `Cc1ccc(C(=O)Nc2ccc(CN3CCN(C)CC3)c(C(F)(F)F)c2)cc1C#Cc1cnc2cccnn12`, with 16.3; and `Cc1ccc(NC(=O)c2ccc(CN3CCN(C)CC3)cc2)cc1Nc1nccc(-c2cccnc2)n1` [Imatinib], with 101; and `Cc1ccc(NC(=O)c2ccc(CN3CCN(C)CC3)cc2)cc1Nc1nccc(-c2cccnc2)n1` [Imatinib Mesylate], with 96.8.
Then `Cc1ccc(C(=O)Nc2ccc(CN3CCN(C)CC3)c(C(F)(F)F)c2)cc1C#Cc1cnc2[nH]ncc2c1` [GZD824 Dimesylate], with 14.1; and `Cc1ccc(NC(=O)c2ccc(CN3CC[C@H](N(C)C)C3)c(C(F)(F)F)c2)cc1Nc1nccc(-c2cncnc2)n1` [Bafetinib (INNO-406)], with 77.9; and `CCNC(=O)Nc1ccc(-c2nc3c(c(N4CCOC[C@@H]4C)n2)CCN(C2COC2)C3)cc1`, with 75.4 ± 5.5.
The molecule `O=C(O)[C@]1(Cc2cccc(Nc3nccs3)n2)CC[C@@H](Oc2cccc(Cl)c2F)CC1` returned a nuclei count of 77.7 ± 2.7.
Consider `CC(C1=C(CCN(C)C)Cc2ccccc21)c1ccccn1` (stereo in doubt) [(S)-(+)-Dimethindene maleate], for which the nuclei count is 101.
Then `CCNC(=O)c1cc2c(-c3cc(OCCN4CCCC4)c(Cl)cc3Cl)nc(N)nc2s1`, with 67.
Then `NC(=O)N1c2ccccc2CC(O)c2ccccc21` (configuration not stated) [Licarbazepine], with 104; and `CCNc1nc(Nc2cc(F)c(C(=O)N3CCOCC3)cc2OC)ncc1C(F)(F)F`, with 96.2; and `COc1ccc(-n2[nH]c3c4c(ncc3c2=O)CCCCC4)cc1`, with 99.9.
Then `O=C(O)c1cc(O)ccc1O` [Gentisic acid], with 103; and `COc1ccc2[nH]c(-c3ccccc3)c(CCNC(C)=O)c2c1` [2-Phenylmelatonin], with 84.5; and `N[C@@H](CSC(c1ccccc1)(c1ccccc1)c1ccccc1)C(=O)O` [S-Trityl-L-cysteine], with 95.
The molecule `C=CC(=O)Nc1cccc(Nc2nc(Nc3ccc(OCCOC)cc3)ncc2F)c1` displayed a nuclei count of 34.7.
`Cc1cnc(Nc2ccc(N3CCN(C)CC3)cc2)nc1Nc1cccc(S(=O)(=O)NC(C)(C)C)c1` returned a nuclei count of 5.44.
In the case of `CS(=O)(=O)c1cccc(CNc2nc(Nc3ccc4c(c3)CCC(=O)N4)ncc2C(F)(F)F)c1`, the nuclei count amounted to 45.9 ± 3.2.
Then `Cc1cnc(Nc2ccc(OCCN3CCCC3)cc2)nc1Nc1cccc(S(=O)(=O)NC(C)(C)C)c1`, with 7.48 and 5.57; and `C=CCn1c(=O)c2cnc(Nc3ccc(N4CCN(C)CC4)cc3)nc2n1-c1cccc(C(C)(C)O)n1`, with 25.1; and `CNC(=O)c1nn(C)c2c1C(C)(C)Cc1cnc(Nc3ccc(N4CCN(C)CC4)cc3)nc1-2`, with 54.8 and 36.4.
Molecule `Oc1cc2c(cc1O)[C@@H]1c3ccc(O)c(O)c3OC[C@]1(O)C2` [Hematoxylin (Hydroxybrazilin)] gave a nuclei count of 86.
As for `Cc1nn(C)c2nc(NNC(=O)Nc3cc(Cl)nc(Cl)c3)cc(C(C)C)c12`, the figure is 106.
In turn, `COC(=O)C1=C(C)NC(C)=C([N+](=O)[O-])[C@H]1c1ccccc1C(F)(F)F` showed a nuclei count of 99.5.
Then `O=C(c1ccc(Cl)cc1Cl)n1nnc2ccccc21`, with 83.2.
Then `COc1cc(OC)c(/C=C/S(=O)(=O)Cc2ccc(OC)c(NCC(=O)O)c2)c(OC)c1`, with 16.3 ± 1.4.
